In PubChem BioAssay (NCI):
The panel holds about 83,000 compounds, 20% with a hit somewhere; the sample as a whole holds those more often.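 Testing used 96-well plates and a 48-hour single-concentration exposure. Example: -40 means 40% of the starting cells died.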

How the values were obtained:
Assay in all cases: NCI-60 one-dose screen, 48 h (100 = growth as untreated, 0 = no growth, -100 = all killed); active = growth percent below 10; inactive = the rest
HCT-15 colon = conditions: 10 µM
HT29 colon = conditions: 10 µM
SNB-75 CNS = conditions: 10 µM
SNB-19 CNS = conditions: 10 µM
U251 CNS = conditions: 10 µM
PC-3 prostate = conditions: 10 µM
SK-MEL-5 melanoma = conditions: 10 µM
UACC-62 melanoma = conditions: 10 µM unless noted
LOX IMVI melanoma = conditions: 10 µM
SK-MEL-28 melanoma = conditions: 10 µM
SK-MEL-2 melanoma = conditions: 10 µM
EKVX NSCLC = conditions: 10 µM
SN12C renal = conditions: 10 µM
UO-31 renal = conditions: 10 µM
TK-10 renal = conditions: 10 µM unless noted
ACHN renal = conditions: 10 µM
CAKI-1 renal = conditions: 10 µM
A498 renal = conditions: 10 µM
CCRF-CEM leukemia = conditions: 10 µM
MOLT-4 leukemia = conditions: 10 µM

Measured: growth

C[C@]12CC[C@@H]3c4ccc(OCC(=O)O)cc4CC[C@H]3[C@@H]1CCC2=O
inactive: HCT-15 colon 106% | HT29 colon 104% | SNB-75 CNS 83.5% | SNB-19 CNS 103% | U251 CNS 104% | PC-3 prostate 95.7% | SK-MEL-5 melanoma 99.9% | UACC-62 melanoma 96.5% | LOX IMVI melanoma 86% | SK-MEL-28 melanoma 118% | SK-MEL-2 melanoma 105% | EKVX NSCLC 117% | SN12C renal 102% | UO-31 renal 86.1% | TK-10 renal 103% | ACHN renal 96.9% | CAKI-1 renal 113% | A498 renal 78.1% | CCRF-CEM leukemia 116% | MOLT-4 leukemia 86.2%

CC1(C)N=C(N)N=C(N)N1c1cccc(Br)c1
inactive: HCT-15 colon 32.4% | HT29 colon 28.4% | SNB-75 CNS 58.6% | SNB-19 CNS 44.9% | U251 CNS 32.9% | PC-3 prostate 38.5% | SK-MEL-5 melanoma 26.7% | UACC-62 melanoma 30.2% | LOX IMVI melanoma 20.2% | SK-MEL-28 melanoma 72.5% | SK-MEL-2 melanoma 65.3% | EKVX NSCLC 45.1% | SN12C renal 37.3% | UO-31 renal 50.2% | TK-10 renal 51.7% | ACHN renal 30.2% | CAKI-1 renal 70% | A498 renal 104% | CCRF-CEM leukemia 36.1% | MOLT-4 leukemia 41.4%

CCC(C)(O)c1ccc(C)cc1 (stereo not given)
inactive: HCT-15 colon 107% | HT29 colon 107% | SNB-75 CNS 91.7% | SNB-19 CNS 97.8% | U251 CNS 105% | PC-3 prostate 99.6% | SK-MEL-5 melanoma 98.5% | UACC-62 melanoma 102% | LOX IMVI melanoma 106% | SK-MEL-28 melanoma 104% | SK-MEL-2 melanoma 98% | EKVX NSCLC 109% | SN12C renal 102% | UO-31 renal 91.4% | TK-10 renal 99.6% | ACHN renal 108% | CAKI-1 renal 104% | A498 renal 96.9% | CCRF-CEM leukemia 99.3% | MOLT-4 leukemia 95.6%

S=C1CCCCCN1
inactive: HCT-15 colon 100% | HT29 colon 108% | SNB-75 CNS 89.1% | SNB-19 CNS 99.1% | U251 CNS 111% | PC-3 prostate 105% | SK-MEL-5 melanoma 107% | UACC-62 melanoma 100% | LOX IMVI melanoma 101% | SK-MEL-28 melanoma 105% | SK-MEL-2 melanoma 105% | EKVX NSCLC 98.1% | SN12C renal 100% | UO-31 renal 82.5% | TK-10 renal 109% | ACHN renal 99.1% | CAKI-1 renal 93.9% | A498 renal 101% | CCRF-CEM leukemia 107% | MOLT-4 leukemia 111%

CC(C)CCOC(=O)c1ccccc1
inactive: HCT-15 colon 111% | HT29 colon 108% | SNB-75 CNS 95.6% | SNB-19 CNS 105% | U251 CNS 97.5% | PC-3 prostate 97.9% | SK-MEL-5 melanoma 105% | UACC-62 melanoma 104% | LOX IMVI melanoma 101% | SK-MEL-28 melanoma 103% | SK-MEL-2 melanoma 106% | EKVX NSCLC 110% | SN12C renal 102% | UO-31 renal 92% | TK-10 renal 101% | ACHN renal 111% | CAKI-1 renal 97.1% | A498 renal 97.7% | CCRF-CEM leukemia 109% | MOLT-4 leukemia 98.7%

CC(=O)c1ccc(C(C)(C)C)cc1
inactive: HCT-15 colon 101% | HT29 colon 96.7% | SNB-75 CNS 97.7% | SNB-19 CNS 95.6% | U251 CNS 99.6% | PC-3 prostate 91.2% | SK-MEL-5 melanoma 101% | UACC-62 melanoma 91.1% | LOX IMVI melanoma 98.5% | SK-MEL-28 melanoma 120% | SK-MEL-2 melanoma 102% | EKVX NSCLC 106% | SN12C renal 97% | UO-31 renal 82.7% | TK-10 renal 105% | ACHN renal 97.7% | CAKI-1 renal 92.7% | A498 renal 123% | CCRF-CEM leukemia 88.4% | MOLT-4 leukemia 98.9%

COC(=O)c1ccccc1Br
inactive: HCT-15 colon 99.6% | HT29 colon 110% | SNB-75 CNS 80.5% | SNB-19 CNS 96.4% | U251 CNS 106% | PC-3 prostate 80% | SK-MEL-5 melanoma 107% | UACC-62 melanoma 94.4% | LOX IMVI melanoma 98.4% | SK-MEL-28 melanoma 159% | SK-MEL-2 melanoma 114% | EKVX NSCLC 81.4% | SN12C renal 92.4% | UO-31 renal 96.4% | TK-10 renal 103% | ACHN renal 105% | CAKI-1 renal 102% | A498 renal 104% | CCRF-CEM leukemia 109% | MOLT-4 leukemia 94.6%

CC1OC(Oc2c(-c3ccc(O)c(O)c3)oc3cc(O)cc(O)c3c2=O)C(O)C(O)C1O (stereo not given)
inactive: HCT-15 colon 113% | HT29 colon 107% | SNB-75 CNS 96.5% | SNB-19 CNS 105% | U251 CNS 104% | PC-3 prostate 95.5% | SK-MEL-5 melanoma 91.8% | UACC-62 melanoma 103% | LOX IMVI melanoma 97.1% | SK-MEL-28 melanoma 105% | SK-MEL-2 melanoma 104% | EKVX NSCLC 110% | SN12C renal 102% | UO-31 renal 92.5% | TK-10 renal 103% | ACHN renal 113% | CAKI-1 renal 102% | A498 renal 99.5% | CCRF-CEM leukemia 106% | MOLT-4 leukemia 108%
